Compound activity (PubChem)
Cav3 T inh – inhibitors of human Cav3.2 T-type calcium channel; O95180; Cav3.2-expressing cells, Fluo-4 calcium fluorescence FDSS; hits give low values; B-score at 10 µM; 100,000 tested, 4% active; AID 449739;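 active = single-dose well whose peak fluorescence ratio is a statistical outlier from its plate by either plate-standardised score or position-corrected B-score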
PostGolgi yeast – growth inhibition of a yeast mutant, post-Golgi transport screen; post-Golgi transport phenotypic cell assay; inhibition, % at 10 µM; 98,000 tested, 0.9% active;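 also: yeast cells grown in 1536-well plates; yeast grown about 18 h at 30C before absorbance read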
PLAP act – activates human placental alkaline phosphatase; P05187; activation fold at 20 µM; AID 696; 96,000 tested, 1.2% active; purified PLAP enzyme, luminescent substrate read-out; hits give high values; in the data active = activation fold above about 2
PostGolgi ctrl – inhibits growth of the yeast control strain | 98,000 tested, 5% active | efflux-deficient yeast background strain, growth absorbance A615, 16 h | inhibition, % at 10 µM
hDAT+cocaine – changed human dopamine transporter uptake under cocaine IC80; AID 449768; B-score at 10 µM; LLC-PK1 hDAT cells, [14C]-dopamine uptake with cocaine IC80; actives deviate in either direction; 110,000 tested, 1.3% active; Q01959;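 active = Z score or B-score, a plate-position-corrected score, falls beyond the plate's 99.7% confidence bounds, in either direction; inactive = both scores lie inside the 99.7% bounds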;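 also: scored against the spread of the other compound wells on the same plate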
Target sequence (Q01959 whole entry, looked up): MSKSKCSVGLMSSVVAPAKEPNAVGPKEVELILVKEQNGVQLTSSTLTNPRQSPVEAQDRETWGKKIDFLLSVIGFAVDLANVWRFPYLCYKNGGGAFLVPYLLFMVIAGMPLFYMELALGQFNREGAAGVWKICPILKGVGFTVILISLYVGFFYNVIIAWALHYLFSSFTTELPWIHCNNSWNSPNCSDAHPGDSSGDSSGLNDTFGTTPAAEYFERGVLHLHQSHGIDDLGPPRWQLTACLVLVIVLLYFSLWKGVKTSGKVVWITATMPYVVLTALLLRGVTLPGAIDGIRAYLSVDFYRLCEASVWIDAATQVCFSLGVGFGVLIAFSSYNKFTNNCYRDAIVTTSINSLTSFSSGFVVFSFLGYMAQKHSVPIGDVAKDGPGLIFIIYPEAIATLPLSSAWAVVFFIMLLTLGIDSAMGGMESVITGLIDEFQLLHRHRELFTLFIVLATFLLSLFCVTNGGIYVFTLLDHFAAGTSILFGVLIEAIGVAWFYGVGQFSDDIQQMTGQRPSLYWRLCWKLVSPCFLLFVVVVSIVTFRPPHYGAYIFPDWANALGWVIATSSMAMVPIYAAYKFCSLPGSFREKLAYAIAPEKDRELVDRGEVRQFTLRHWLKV
An asterisk follows results filed as active. Sampled rows, rich in hits. Any-hit rate of the full collection: about 9.6%. Rule as the data show it, unless noted: active = inhibition above about 30%; inactive = the rest.

`CC(=O)c1ccc(NC(=O)CSCCO)cc1` gave Cav3 T inh -1.4, PostGolgi yeast 3, PLAP act 0.9, PostGolgi ctrl 16 and hDAT+cocaine -0.9.
For O=C(O)c1ccc2c(c1)C(=O)N(Cc1ccccc1)C2=O the results were PostGolgi yeast -6, PLAP act 1.1, PostGolgi ctrl 1 and hDAT+cocaine -0.64.
For COCc1cc(=O)[nH]c(/N=C(\N)Nc2ccc(Oc3ccccc3)cc2)n1 the results were PostGolgi yeast 6, PLAP act 1.7, PostGolgi ctrl 4 and hDAT+cocaine 1.4.
For CCOC(=O)C1=NN(c2ccccc2C)C2=NC(C)=C(C(=O)OC)C(c3cccs3)N12 (stereo not given) the results were Cav3 T inh -6* and hDAT+cocaine 0.35.
Screening COc1ccc(C2OC34CCCCC3C(C#N)(C#N)C2(C#N)C(=N)O4)cc1 (stereo not given) returned Cav3 T inh 2.5, PostGolgi yeast 2, PLAP act 1, PostGolgi ctrl 3 and hDAT+cocaine -0.37.
`CCN(CCCNc1ncnc2nc[nH]c12)c1cccc(C)c1` gave PostGolgi yeast -10, PLAP act 2.1*, PostGolgi ctrl 4 and hDAT+cocaine 0.048.
Screening COc1ccc(C2/C=C\CN(C(=O)C3CCCC3)CC(=O)N2Cc2ccc(F)cc2)cc1 (stereo not given) returned Cav3 T inh -0.01 and hDAT+cocaine 0.44.
Screening CCN(CC)CCn1nc(C)nc1-c1ccccc1O returned Cav3 T inh 0.2, PostGolgi yeast 40*, PLAP act 2.3*, PostGolgi ctrl -6 and hDAT+cocaine 0.027.
`CCOC(=O)C(=CNc1cc(C)nn1-c1ccccc1)C(=O)OCC` gave Cav3 T inh -0.63, PostGolgi yeast 10, PLAP act 1.3, PostGolgi ctrl 22 and hDAT+cocaine 2.2*.
O=C1NN=C(c2ccc(Cl)cc2)CC1c1cccc(Cl)c1 (stereo not given) was read as Cav3 T inh -2.7, PostGolgi yeast 12, PLAP act 1.3, PostGolgi ctrl 46* and hDAT+cocaine -0.3.
`CCc1ccc(/C=C/C(=O)c2c(C)cc(C)[nH]c2=O)cc1` gave Cav3 T inh 1.4, PostGolgi yeast -5, PLAP act 1.4, PostGolgi ctrl 6 and hDAT+cocaine 0.78.
For COc1cccc(OCc2cc(/C=N/NC(=O)c3ccn[nH]3)ccc2OC)c1 the results were Cav3 T inh -1.3, PostGolgi yeast -1, PLAP act 1.5, PostGolgi ctrl 33* and hDAT+cocaine 1.9.
`COc1cccc(NC(=S)N2CCN(C/C=C/c3ccccc3)CC2)c1` gave Cav3 T inh -4.9*, PostGolgi yeast 1, PLAP act 1.3, PostGolgi ctrl 15 and hDAT+cocaine 0.85.
Screening CCSc1oc(-c2ccco2)nc1S(=O)(=O)c1ccccc1 returned Cav3 T inh -0.94, PostGolgi yeast -14, PostGolgi ctrl 12 and hDAT+cocaine 0.29.
For CCc1nc2c(cnn2-c2ccc(Cl)cc2)c(=O)n1-c1ccc(OC)cc1 the results were Cav3 T inh -0.027, PostGolgi yeast 4, PLAP act 1.2, PostGolgi ctrl 49* and hDAT+cocaine -1.5.
For CCC(C)(C(=O)NC1CCCC1)N(C(=O)c1ccccn1)c1ccc(C)cc1 (stereo not given) the results were Cav3 T inh 1.4, PostGolgi yeast 3, PLAP act 1.8, PostGolgi ctrl -1 and hDAT+cocaine -0.29.
Screening O=C(C1CC1)N1CCc2cc(S(=O)(=O)NCCC3=CCCCC3)ccc21 returned Cav3 T inh -1.6, PostGolgi yeast -3, PLAP act 1.2, PostGolgi ctrl 36* and hDAT+cocaine 0.71.
`O=C(NCc1ccco1)c1ccc2nc3sc4c(c3c(=O)n2c1)CCCC4` gave Cav3 T inh -2.2, PostGolgi yeast 2, PLAP act 1.3, PostGolgi ctrl -1 and hDAT+cocaine 0.68.
Screening Cc1ccc(SC(C)C(=O)Nc2ccncc2)cc1 (stereo not given) returned Cav3 T inh 0.025, PostGolgi yeast 102*, PLAP act 0.9, PostGolgi ctrl 90* and hDAT+cocaine 1.7.
For CC1(C)Cc2c(sc3c2c(=N)n(Cc2ccco2)c(=O)n3CC(=O)Nc2cccc(Cl)c2)CO1 the results were Cav3 T inh -5.2*, PostGolgi yeast -6, PLAP act 1.8, PostGolgi ctrl 5 and hDAT+cocaine -0.0088.
`Cc1noc(NS(=O)(=O)c2ccc(NC(=O)CSc3nc4ccccc4s3)cc2)c1C` gave Cav3 T inh 0.0065, PostGolgi yeast -3, PLAP act 1.1, PostGolgi ctrl 33* and hDAT+cocaine -0.6.
Screening CCCCCCCCC(=O)Nc1cc(C)ccc1OC returned Cav3 T inh -1.4 and hDAT+cocaine -7.9*.
Screening NC(=O)c1ccsc1NC(=O)COC(=O)Cc1cccc2ccccc12 returned Cav3 T inh -1.8, PostGolgi yeast 1, PLAP act 1.3, PostGolgi ctrl 8 and hDAT+cocaine -0.13.
For CC1(C)Cc2c(sc3c2c(=N)n(Cc2ccco2)c(=O)n3CC(=O)Nc2ccc(Cl)cc2)CO1 the results were Cav3 T inh -1.2, PLAP act 1.7 and hDAT+cocaine 2*.
`COC(=O)c1c(NC(=O)c2ccco2)sc(C(=O)N(C)C)c1C` gave Cav3 T inh -0.79 and hDAT+cocaine -0.052.
For Cc1cc(=O)[nH]c(Nc2c(C)n(C)n(-c3ccccc3)c2=O)n1 the results were Cav3 T inh 0.45, PostGolgi yeast -3, PLAP act 0.8, PostGolgi ctrl -8 and hDAT+cocaine 0.99.
O=C1OC(c2ccc(Cl)cc2)/C(=C(/O)c2ccccc2)C1=O (stereo not given) was read as Cav3 T inh -2.2, PostGolgi yeast 8, PLAP act 1.1, PostGolgi ctrl 1 and hDAT+cocaine -0.15.
`Cc1ccc(-n2nc3c(c2NC(=O)c2c(-c4ccccc4Cl)noc2C)CSC3)cc1` gave Cav3 T inh -6*, PostGolgi yeast 0, PLAP act 1.3, PostGolgi ctrl 9 and hDAT+cocaine 3*.
Screening Cc1nc(COC(=O)c2ccc(S(=O)(=O)N3CCCC3)cc2)cs1 returned Cav3 T inh 0.36, PostGolgi yeast -7, PLAP act 1.2, PostGolgi ctrl -3 and hDAT+cocaine -0.38.
For Cc1noc(C)c1COc1ccc(C(=O)OCC(=O)NC23CC4CC(CC(C4)C2)C3)cc1 the results were Cav3 T inh -0.25, PostGolgi yeast -6, PLAP act 1.5, PostGolgi ctrl 37* and hDAT+cocaine -0.12.
`Cc1ccc(C2/C(=C(\O)c3cnn(-c4ccccc4)c3C)C(=O)C(=O)N2CCN(C)C)o1` (stereo not given) gave Cav3 T inh -0.18, PostGolgi yeast -3, PostGolgi ctrl 1 and hDAT+cocaine -2.4*.
COc1ccc(NC(=O)CN2CCN(CC(=O)Nc3ccccc3F)CC2)c(OC)c1 was read as PostGolgi yeast -8, PLAP act 1.3, PostGolgi ctrl 14 and hDAT+cocaine 0.33.
